Test results: PubChem BioAssay AID686979 (National Center for Advancing Translational Sciences (NCATS), 2013)
Hit rate of the full screen: of about 420,000 compounds, about 50,000 (12%) were called active. Roughly 26% stayed inconclusive and do not appear here. This is one part of a sample in which actives are shown more often than they occur. A number with no mark means an inactive call. The call rests on the fitted dose curve; in most records, active means well fitted inhibition curve with a large enough effect; inconclusive means small, poorly fitted or top-dose-only effect; inactive means flat fitted curve, though single readings scatter.

assay: qHTS for Inhibitors of human tyrosyl-DNA phosphodiesterase 1 (TDP1): qHTS in cells in presence of CPT; details: chicken DT40 Tdp1-/-;hTDP1 cells + 20 nM CPT, ATP luminescence, 48 h; series mostly up to 46.2 µM; activity change, negative = growth inhibition: at the top concentration; further: nearly all actives have a fitted effect of over 55% in size
Method in brief: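 Chicken DT40 Tdp1-/- cells stably complemented with human TDP1 were seeded at 400 cells/well in medium containing 20 nM camptothecin, exposed to pin-transferred compounds, and grown at 37 °C for at least 48 hr. Viability was read as ATP luminescence.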
On the % scale 0 is the no-effect control and ±100 the full control effect; potency means the concentration at half of the fitted maximal effect.

SMILES | activity change, negative = growth inhibition [%] | Potency
Cc1cccc(C)c1NC(=O)C(c1cccc(F)c1)N1CCN(C)CC1 (centres undefined) | -28.4 | –
Cc1cccc(N2CCN(c3c(CN4CCCC4)c(=O)oc4ccccc34)CC2)c1C | -24.3 | –
O=c1c(-c2ccccc2)coc2c(CN3CCOCC3)c(O)ccc12 | -10.7 | –
O=C(Nc1ccccc1Cl)N1CCC(CN2CCCCC2)CC1 | -22.8 | –
CCOC(=O)c1cccc(NC(=O)CCOc2ccccc2)c1 | 10.4 | –
COc1ccc(CCNS(=O)(=O)c2ccc(F)cc2)cc1OC | -13.6 | –
CCOC(=O)C(Cc1ccccc1)NC(=O)CCc1c(C)nc2c(c(C)nn2-c2ccc(C)c(C)c2)c1C (centres undefined) | -29.9 | –
Cc1ccccc1NC(=O)Cc1nc(COC(=O)CNC(=O)c2ccc(Cl)cc2Cl)cs1 | -6.01 | –
N#CCSc1ccccc1NC(=O)CN1C(=O)NC(CCc2ccccc2)C1=O (centres undefined) | 3.98 | –
CCC(=O)NCCc1nc2ccccc2n1CC | 16 | –
O=C(Nc1ccccc1Cl)Nn1cnnc1 | -0.423 | –
Cn1ncc([N+](=O)[O-])c1C(=O)Nc1cc(Cl)ccc1Cl | 13.4 | –
COCCn1c(SC(C)C(=O)NC2CC2)nnc1-c1cccc(C)c1 (centres undefined) | -11.5 | –
CCOC(=O)c1c(NC(=O)C2(C)Cc3ccccc3C(=O)O2)sc2c1CCCC2 (centres undefined) | – | 18.4 µM (active)
COc1ccc(NC(=O)CSc2nccn2Cc2ccc3c(c2)OCO3)cc1 | -24 | –
O=C(CNC(=O)c1ccc(Br)o1)Nc1ccccc1 | 6.19 | –
N#Cc1c(N)sc2c1CCN(C(=O)OCc1ccccc1)C2 | -15.3 | –
Cc1ccc(-n2cc(CN(C)Cc3nccn3C)c(-c3cccc(C)c3)n2)cc1 | – | 20.6 µM (active)
O=C(Nc1ccc(NC(=O)c2cccs2)cc1)c1ccc2ccccc2c1 | -3.7 | –
O=[N+]([O-])c1ccc(C=Nc2ccc(Cl)cc2Cl)s1 | – | 6.51 µM (active)
CCOC(=O)Nc1ccc(S(=O)(=O)N(C)C(C)C)cc1 | -9.23 | –
Cc1ccc(S(=O)(=O)Nc2nc(C)cc(N/N=C/c3ccc(O)cc3)n2)cc1 | -0.757 | –
COc1cccc(CN(C)CC2CCCN(CCc3ccc(Cl)cc3)C2)c1OC (centres undefined) | – | 16.4 µM (active)
CCOC(=O)c1cc2cc3ccccc3cc2oc1=O | 1.87 | –
NS(=O)(=O)c1ccc(CCNc2nc(C(F)(F)F)nc3ccccc23)cc1 | -27.3 | –
NS(=O)(=O)c1ccccc1NC(=O)c1c(O)c2ccccc2[nH]c1=O | -1.4 | –

SMILES | activity change, negative = growth inhibition [%] | Potency
COc1ccc(CCNC(=O)c2cnc(Cl)c(Cl)c2)cc1 | – | inactive
CCOC(=O)c1c(NC(=O)/C=C/c2ccc(OC)cc2)sc2c1CCC(C)C2 (centres undefined) | 0.589 | –
CC(Oc1ccc(Br)cc1)C(=O)NCC(c1ccco1)N1CCCCC1 (centres undefined) | -24.4 | –
CC1=C(C(N)=O)C(c2ccc(Br)cc2)n2ncnc2N1 (centres undefined) | 35.2 | –
COc1ccc2[nH]c3c(c2c1)CCN1C(=O)C(CC(=O)NCCCN(C)C)C[C@H](C(=O)N2CCOCC2)[C@@]31CCC1CCCC1 (some centres undefined) | -11.2 | –
Cc1ccc(/C=N/NC(=S)Nc2cccc(S(=O)(=O)N(C)C)c2)o1 | – | 4.61 µM (active)
CC(=O)C1C(c2ccc(Cl)cc2)c2c(n[nH]c2C)CC1(C)O (centres undefined) | -7.41 | –
CCCc1nc(N)nc2c1C(=O)CC(C)(C)C2 | -16.3 | –
COc1ccc(CN(C)CCn2cc(C(=O)N3CCSCC3)nn2)cc1C | 11.4 | –
COc1ccc([C@H]2N[C@]3(CCCN(Cc4ccco4)C3=O)[C@H]3C(=O)N(C)C(=O)[C@@H]23)cc1 | -16.7 | –
O=C(NCc1cccc(Cl)c1)C1CCN(c2nnc(N3CCCC3=O)s2)CC1 | -13.8 | –
COc1ccc(N(C(=O)CNC(=O)c2ccco2)C(C(=O)NCC2CCCO2)c2ccccc2)cc1Cl (centres undefined) | 11.1 | –
O=C(CSc1n[nH]c(-c2cccnc2)n1)Nc1ccc(Cl)cc1 | -6.52 | –
COc1cccc(C(=O)NNC(=O)c2cccc(F)c2)c1 | 0.0986 | –
CCc1c(Nc2ccccc2C)nc(N)[nH]c1=O | 3.46 | –
O=C(CCCCCN1C(=O)c2cccc3cccc(c23)C1=O)NCc1ccco1 | 10.3 | –
O=C(CNC(=O)N1CC(=O)Nc2ccccc21)Nc1ccc(Br)cc1F | 6.9 | –
COc1ccc2cc(C(=O)O)n(CC(=O)c3ccccc3)c2c1 | 0.526 | –
Cc1ccc2nc(NC(=O)C3CSC4(C)CCC(=O)N34)sc2c1 (centres undefined) | -18.2 | –
COc1ccc(N2CCC(CNC(=S)Nc3c(C)cccc3C)C2)cc1 (centres undefined) | – | 23.1 µM (active)
CCN(CC)S(=O)(=O)c1ccc2nc(COC(=O)c3n[nH]c4ccccc34)[nH]c2c1 | -5.88 | –
CCCCn1c(N)c(N(CC(C)C)C(=O)c2ccc(Br)o2)c(=O)[nH]c1=O | -20 | –
CC(C)CCNC(=O)C(C)N(C(=O)Cn1nnc(-c2ccc(F)cc2)n1)C1CCCC1 (centres undefined) | -27.3 | –
COC(=O)CC(CC(=O)OC)n1cccc1 | 3.57 | –
O=C(O)c1ccccc1CSc1nc2ccccc2s1 | -12.8 | –
CCC(=O)N1CCC(C)(C(=O)Nc2cc(OC)c(OC)c(OC)c2)C1 (centres undefined) | -1.97 | –

SMILES | activity change, negative = growth inhibition [%] | Potency
C=CCn1c(=N)n(CC(O)COc2ccc(OC)cc2)c2ccccc21 (centres undefined) | – | 16.4 µM (active)
COc1ccc(/C=C(\NC(=O)c2ccccc2)C(=O)NCCN2CCOCC2)cc1OC | 10.4 | –
COc1ccc(C(=O)Nc2ccc(N3CCC(C)CC3)cc2)cc1Br | 8.77 | –
CCOC(=O)c1cccc(NC(=O)CCc2nnc3ccc(N4CCOCC4)nn23)c1 | -2.91 | –
Cc1ccc(S(=O)(=O)/N=C(/Nc2ccccn2)c2ccc(Cl)cc2)cc1 | -19.3 | –
OCCn1c(-c2ccccc2)csc1=Nc1ccccc1 | – | 25.9 µM (active)
Cc1ccc(Cl)cc1NC(=O)COC(=O)C1CCCCC1 | 8.46 | –
COc1ccccc1C1C(C(=O)N2CCCCC2)=C(C)Nc2nc3ccccc3n21 (centres undefined) | -13.4 | –
CCOCCC(=O)Nc1ccc2c(c1)c(=O)n(C)n2-c1ccc2ccccc2c1 | – | 1.46 µM (active)
CCOC(=O)C1=C(c2ccccc2)NC(=S)NC1c1ccc(Cl)cc1 (centres undefined) | -21.5 | –
CC(C)NC(=S)Nc1cccc2cnccc12 | 0.573 | –
CCOC(=O)C1CCN(C(=O)c2ccc3c(=O)n4nc(Nc5ccccc5CC)sc4nc3c2)CC1 | – | 13 µM (active)
COc1ccccc1-c1c(C#N)c(N)nc2c1CCC2 | 12.8 | –
Cc1noc(C)c1S(=O)(=O)N(C)Cc1ccccc1 | -6.12 | –
CC(=O)Nc1ccc(NC(=O)COc2ncnc3ccccc23)cc1 | -10.5 | –
O=C(NCCc1ccc(Cl)cc1)c1ccc2c(c1)N(Cc1ccc(F)cc1)C(=O)CS2 | – | 20.6 µM (active)
O=C(Nc1nnc([C@H]2C[C@H](O)[C@@H](CO)O2)s1)c1cccc(Cl)c1 | -16.4 | –
CCc1c(O)nc(SCC(=O)N2CCCCC2)n(-c2ccccc2C)c1=O | -14.5 | –
C[C@H]1CN([C@@H](C)CO)C(=O)CCCn2cc(nn2)CO[C@@H]1CN(C)S(=O)(=O)c1cccc(C#N)c1 | 24.7 | –
Cc1ccc(S(=O)(=O)N(Cc2ccc(Cl)cc2)c2ccccc2C(=O)NCc2cccnc2)cc1 | – | 18.4 µM (active)
Cc1ccc(C(=O)OC2=CC(=O)CC(C)(C)C2)cc1 | -2.38 | –
CCC(=O)Nc1ccc(C(=O)Nc2ccc3c(c2)C(=O)N(CC2CCCO2)C3=O)cc1 (centres undefined) | -25.5 | –
CC1(C)CC(CNCCC(c2ccc(F)cc2)c2ccco2)CCO1 (centres undefined) | – | 25.9 µM (active)
CCNc1c(NS(=O)(=O)c2ccc(C3CCCCC3)cc2)c(=O)oc2ccccc12 | – | 18.4 µM (active)
O=C(Nc1ccc(-c2ccc3nncn3n2)cc1)C1CCCCC1 | -21.7 | –
O=C(Nc1ccncc1)c1cc(-c2ccccn2)nc2ccc(Br)cc12 | 17 | –

SMILES | activity change, negative = growth inhibition [%] | Potency
CC(C)[C@H]1CC[C@@H](C)C[C@H]1O | 31.4 | –
CCN(CC(=O)Nc1c(F)cccc1F)C(=O)Cc1cccs1 | 19.7 | –
CCOc1ccc(N(CC(=O)NCCc2ccc(OC)cc2)S(C)(=O)=O)cc1 | 8.24 | –
COc1cccc(NC(=O)CN(C)C(C)C(=O)Nc2ccc(C#N)cc2)c1 (centres undefined) | 1.07 | –
COc1ccc(C(=O)NCC(=O)N/N=C/c2ccc([N+](=O)[O-])o2)cc1OC | – | 2.31 µM (active)
CC(C(=O)N(C)CC(=O)Nc1ccccc1C(F)(F)F)N1C(=O)c2ccccc2C1=O (centres undefined) | 8.73 | –
CCCCc1ccc(S(=O)(=O)NC(=O)C2(C)CCN2C(=O)c2ccccc2)cc1 (centres undefined) | -29.2 | –
C=CCNC(=O)c1ccc(C)c(Br)c1 | 25.2 | –
COc1ccc(-c2cc(-c3nc(-c4cc(OC)c(OC)c(OC)c4)no3)[nH]n2)c(OC)c1 | – | 20.6 µM (active)
CCC(C(=O)NC(C)(C)C)n1c(-c2ccccc2)nc2ccccc21 (centres undefined) | – | 20.6 µM (active)
CCOC(=O)C1CCCN(C(=O)c2cccc(S(=O)(=O)N3CCOCC3)c2)C1 (centres undefined) | -26.6 | –
COc1cc2c(C(=O)O)c(C)n(C)c2c2ccccc12 | -17.2 | –
Cc1cc(C)c2oc(C(=O)Nc3ccc(S(=O)(=O)N4CCCCCC4)cc3)cc(=O)c2c1 | -6.28 | –
C=CCOc1ccc(C(=O)Nc2ccccc2C(=O)N2CCCC2)cc1 | -1.88 | –
COc1ccccc1N1CCN(Cc2ccc(OC)c3ccccc23)CC1 | – | 16.4 µM (active)
CC(C)(C)NC(=O)NC(=O)COC(=O)Cc1ccc(Cl)cc1Cl | 0.66 | –
Cc1cc(C)nc(SCc2cn3c(C)cc(C)nc3n2)n1 | 14.4 | –
COc1ccccc1N1CCN(c2ncnc3sc(C)c(-c4ccccc4)c23)CC1 | – | 23.1 µM (active)
CC1CCCCC12NC(=O)N(CC(=O)OCC(=O)NCc1ccc(F)cc1)C2=O (centres undefined) | 6.76 | –
CCC(C(=O)Nc1cccc(-c2nc3cccnc3s2)c1C)c1ccccc1 (centres undefined) | – | 20.6 µM (active)
COc1cc(C(=O)Nc2cc(C(F)(F)F)ccc2N2CCOCC2)ccc1O | -4.87 | –
O=C(O)CCCC(=O)N1N=C(c2ccco2)CC1c1ccco1 (centres undefined) | 0.547 | –
CCc1c(C)sc(NC(=O)C2c3ccccc3Oc3ccccc32)c1C(=O)OC(C)C | -13.5 | –
Cc1ccc2cc(C)c(N3CCN(c4ccc(F)cc4)CC3)nc2c1 | -3.93 | –
CCN(CC)S(=O)(=O)c1ccc(C)c(NC(=O)COc2ccc(Br)cc2Cl)c1 | -20.7 | –
O=C(NCC1CCCO1)c1ccc2ccccc2n1 (centres undefined) | -6.77 | –
